Test results from PubChem BioAssay (EPA / NIEHS).
Inconclusive results are not listed. The source holds several records for some structures; these can differ, active in one and inactive in another. Activity calls are given as the source filed them. The calls were made as follows, unless noted: active = hit-call score of the fitted dose curve at least 0.9, where 1 is the maximum; inconclusive = response in the unintended direction; inactive = score below 0.9.

system: not listed separately; test: CCTE_Shafer_MEA_dev_firing_rate_mean: CCTE's Neural Network Formation Assay for Mean Firing Rate, Shafer Lab (AID 2284031; active = hit-call score of the fitted dose curve at least 0.9, where 1 is the maximum; inactive = score below 0.9;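 as to AC50: curve fitted for loss of firing so AC50 reflects decreased mean firing rate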)
Method in brief: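 Extracellular spike frequency, AUC over DIV 5–12 recordings, in rat cortical neuron MEA cultures dosed from plating; loss direction vs DMSO.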

SMILES | outcome | AC50
Cc1cc(=O)[nH]c(=S)[nH]1 | inactive | 
CC(C)c1ccc(C(=O)N=C(N)N)cc1S(C)(=O)=O | inactive | 
C[Si]1(C)O[Si](C)(C)O[Si](C)(C)O[Si](C)(C)O1 | inactive | 
CCCc1cc(=O)[nH]c(=S)[nH]1 | inactive | 
CC(=O)Oc1ccccc1C(=O)O | inactive | 
FC(F)(F)C(F)(F)C(F)(F)C(F)(F)C(F)(F)C(F)(F)CCI | inactive | 
OC[C@@H](O)[C@@H](O)[C@H](O)[C@H](O)CO | inactive | 
C=CCc1ccc(O)c(OC)c1 | inactive | 
O=c1[nH]cc(F)c(=O)[nH]1 |  | 4.24 µM (active)

system: not listed separately; test: CCTE_Shafer_MEA_dev_per_burst_spike_percent: CCTE's Neural Network Formation Assay for Percent of Spikes in a Burst, Shafer Lab (AID 2284032; active = hit-call score of the fitted dose curve at least 0.9, where 1 is the maximum; inactive = score below 0.9;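 as to AC50: fitted as a decrease in burst spike percentage below DMSO baseline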)
Method in brief: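 Value is trapezoidal AUC over recordings on days 5, 7, 9 and 12 of the well-mean fraction of spikes falling in single-electrode bursts; rat cortical cultures exposed continuously from plating, treatment renewed DIV 5 and 9, fitted downward against DMSO.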

SMILES | outcome | AC50
Cc1cc(=O)[nH]c(=S)[nH]1 | inactive | 
CC(C)c1ccc(C(=O)N=C(N)N)cc1S(C)(=O)=O | inactive | 
C[Si]1(C)O[Si](C)(C)O[Si](C)(C)O[Si](C)(C)O1 | inactive | 
CCCc1cc(=O)[nH]c(=S)[nH]1 | inactive | 22.9 µM (active)
CC(=O)Oc1ccccc1C(=O)O | inactive | 
FC(F)(F)C(F)(F)C(F)(F)C(F)(F)C(F)(F)C(F)(F)CCI | inactive | 
OC[C@@H](O)[C@@H](O)[C@H](O)[C@H](O)CO | inactive | 
C=CCc1ccc(O)c(OC)c1 | inactive | 
O=c1[nH]cc(F)c(=O)[nH]1 |  | 1.47 µM (active)

system: not listed separately; test: CCTE_Deisenroth_AIME_384WELL_CTox_Active: Cytotoxicity Assessment (CTOX) in CCTE's 384-well Estrogen Receptor Transactivation Assay with AIME metabolic competence (metabolism positive), Deisenroth Lab (AID 2284037);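 also: chemicals first conditioned 2 h by alginate-bound induced rat liver S9 before cells; activity means signal loss indicating cell death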
Method in brief: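 Cytotoxicity in VM7Luc4E2 breast cells, 24 hour, measured as protease-substrate fluorescence loss, after 2-hour metabolic conditioning with induced rat hepatic S9 in alginate microspheres. Concentrations 0.002 - 200 uM, 10 points, bidirectional fitting.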

SMILES | outcome
Cc1cc(=O)[nH]c(=S)[nH]1 | inactive
COCCOCCOC | inactive
Cc1cccc([N+](=O)[O-])c1C | inactive
NCCO | inactive
CN1CCCC1=O | inactive
CC1(C)NC(=O)NC1=O | inactive
CCCc1cc(=O)[nH]c(=S)[nH]1 | inactive
O=c1c(O)c(-c2ccc(O)c(O)c2)oc2cc(O)cc(O)c12 | inactive
CCOc1ccc2c(c1)C(C)=CC(C)(C)N2 | inactive
Cc1ccc(N(C)C)cc1 | inactive
CCCCOC(=O)CCCCCCCCC(=O)OCCCC | inactive
Cc1ccc(C)c(O)c1C | inactive
C=CCc1ccc(O)c(OC)c1 | inactive
Cc1cccc(C)c1O | inactive
CCCCCCCCCCCCCCCCCC(=O)O | inactive

target: Estrogen receptor (Homo sapiens) (UniProt P03372); test: CCTE_Deisenroth_AIME_384WELL_LUC_Inactive: CCTE's 384-well Estrogen Receptor Transactivation Assay without AIME metabolic competence (ERTA luciferase; metabolism negative), Deisenroth Lab (AID 2284038);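 also: VM7Luc4E2 breast cells given medium preincubated 2 h with S9-free microspheres; hits raise estrogen receptor luciferase signal so potencies reflect agonists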
Sequence (P03372 whole entry, looked up): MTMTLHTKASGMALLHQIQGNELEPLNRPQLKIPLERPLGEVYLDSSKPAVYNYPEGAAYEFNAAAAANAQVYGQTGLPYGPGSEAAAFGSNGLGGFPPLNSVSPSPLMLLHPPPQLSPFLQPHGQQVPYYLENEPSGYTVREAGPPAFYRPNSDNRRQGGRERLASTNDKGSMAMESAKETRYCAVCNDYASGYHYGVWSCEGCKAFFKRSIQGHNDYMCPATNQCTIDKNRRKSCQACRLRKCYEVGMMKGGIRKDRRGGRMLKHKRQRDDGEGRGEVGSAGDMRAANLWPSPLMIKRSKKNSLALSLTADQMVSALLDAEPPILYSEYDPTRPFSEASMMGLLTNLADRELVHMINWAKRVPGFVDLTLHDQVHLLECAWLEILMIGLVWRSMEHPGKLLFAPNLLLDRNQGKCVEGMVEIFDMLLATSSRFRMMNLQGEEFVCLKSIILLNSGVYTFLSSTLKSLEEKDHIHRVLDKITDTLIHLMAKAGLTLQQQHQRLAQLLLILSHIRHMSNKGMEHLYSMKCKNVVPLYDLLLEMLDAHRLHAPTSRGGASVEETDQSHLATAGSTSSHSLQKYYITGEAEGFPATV
Method in brief: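 Metabolism-negative mode: AIME lids stamped in alginate-water, no hepatic S9. 2 h chemical incubation → medium onto VM7Luc4E2 ERTA, 24 h. Readout luciferase luminescence; gain-of-signal fit vs 17beta-estradiol. Conc. 0.002 - 200 uM.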

SMILES | outcome | AC50
Cc1cc(=O)[nH]c(=S)[nH]1 | inactive | 
COCCOCCOC | inactive | 
Cc1cccc([N+](=O)[O-])c1C | inactive | 
NCCO | inactive | 
CN1CCCC1=O | inactive | 
CC1(C)NC(=O)NC1=O | inactive | 
C[Si]1(C)O[Si](C)(C)O[Si](C)(C)O[Si](C)(C)O1 | inactive | 
CCCc1cc(=O)[nH]c(=S)[nH]1 | inactive | 
O=c1c(O)c(-c2ccc(O)c(O)c2)oc2cc(O)cc(O)c12 |  | 139 µM (active)
CCOc1ccc2c(c1)C(C)=CC(C)(C)N2 | inactive | 
Cc1ccc(N(C)C)cc1 | inactive | 
CCCCOC(=O)CCCCCCCCC(=O)OCCCC | inactive | 
CC(=O)Oc1ccccc1C(=O)O | inactive | 
Cc1ccc(C)c(O)c1C | inactive | 
C=CCc1ccc(O)c(OC)c1 | inactive | 
O=c1[nH]cc(F)c(=O)[nH]1 | inactive | 
Cc1cccc(C)c1O | inactive | 
CCCCCCCCCCCCCCCCCC(=O)O | inactive | 

system: not listed separately; test: CCTE_Deisenroth_AIME_384WELL_CTox_Inactive: Cytotoxicity Assessment (CTOX) in CCTE's 384-well Estrogen Receptor Transactivation Assay without AIME metabolic competence (metabolism negative), Deisenroth Lab (AID 2284039);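 also: cell viability via live-cell protease substrate cleaved to fluorescent probe; cells exposed 24 h to medium preincubated 2 h with alginate-water beads without S9; loss of fluorescence signal means loss of viability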
Method in brief: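 VM7Luc4E2 cells, metabolism-negative arm: test chemicals (0.002–200 uM, 10 points) pre-incubated 2 h with alginate-water microspheres, then medium transferred to cells for 24 h. Viability read as protease-substrate cleavage to fluorescent probe; loss-of-signal, bidirectional fitting.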

SMILES | outcome | AC50
Cc1cc(=O)[nH]c(=S)[nH]1 | inactive | 
COCCOCCOC | inactive | 
Cc1cccc([N+](=O)[O-])c1C | inactive | 
NCCO | inactive | 
CN1CCCC1=O | inactive | 
CC1(C)NC(=O)NC1=O | inactive | 
C[Si]1(C)O[Si](C)(C)O[Si](C)(C)O[Si](C)(C)O1 | inactive | 
CCCc1cc(=O)[nH]c(=S)[nH]1 | inactive | 
O=c1c(O)c(-c2ccc(O)c(O)c2)oc2cc(O)cc(O)c12 |  | 54.5 µM (active)
CCOc1ccc2c(c1)C(C)=CC(C)(C)N2 | inactive | 
Cc1ccc(N(C)C)cc1 | inactive | 
CCCCOC(=O)CCCCCCCCC(=O)OCCCC | inactive | 
Cc1ccc(C)c(O)c1C | inactive | 
C=CCc1ccc(O)c(OC)c1 | inactive | 
O=c1[nH]cc(F)c(=O)[nH]1 | inactive | 
Cc1cccc(C)c1O | inactive | 
CCCCCCCCCCCCCCCCCC(=O)O | inactive | 

system: not listed separately; test: CCTE_Shafer_MEA_dev_active_electrodes_number: CCTE's Neural Network Formation Assay for Number of Active Electrodes, Shafer Lab (AID 2284040);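 as to AC50: potency for loss of active electrodes versus DMSO so lower counts are hits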
Method in brief: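 Developing rat cortical networks on MEAs, exposed DIV 0–12. Value is the AUC of active-electrode counts (≥5 spikes/min) from days 5, 7, 9, 12, relative to DMSO.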

SMILES | outcome | AC50
Cc1cc(=O)[nH]c(=S)[nH]1 | inactive | 
CC(C)c1ccc(C(=O)N=C(N)N)cc1S(C)(=O)=O | inactive | 
C[Si]1(C)O[Si](C)(C)O[Si](C)(C)O[Si](C)(C)O1 | inactive | 
CCCc1cc(=O)[nH]c(=S)[nH]1 | inactive | 22.9 µM (active)
CC(=O)Oc1ccccc1C(=O)O | inactive | 
FC(F)(F)C(F)(F)C(F)(F)C(F)(F)C(F)(F)C(F)(F)CCI | inactive | 
OC[C@@H](O)[C@@H](O)[C@H](O)[C@H](O)CO | inactive | 
C=CCc1ccc(O)c(OC)c1 | inactive | 
O=c1[nH]cc(F)c(=O)[nH]1 |  | 2.59 µM (active)

target: Estrogen receptor (Homo sapiens) (UniProt P03372); test: CCTE_Deisenroth_AIME_384WELL_LUC_Shift: CCTE's 384-well Estrogen Receptor Transactivation Assay with AIME metabolic competence data shift (ERTA luciferase; difference in metabolism positive and negative), Deisenroth Lab (AID 2284041; active = hit-call score of the fitted dose curve at least 0.9, where 1 is the maximum; inactive = score below 0.9;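 also: shift is response with S9 minus without S9 so positive means metabolism raised ER signal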)
Method in brief: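 Test chemicals (0.002–200 uM, 10-point) were pre-incubated 2 h with alginate microspheres containing phenobarbital/beta-naphthoflavone-induced male Sprague Dawley rat liver S9 or water, then medium was transferred to VM7Luc4E2 cells for 24 h luciferase readout; shift = S9-positive minus S9-negative normalized response.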

SMILES | outcome | AC50
Cc1cc(=O)[nH]c(=S)[nH]1 | inactive | 
COCCOCCOC | inactive | 
Cc1cccc([N+](=O)[O-])c1C | inactive | 
NCCO | inactive | 
CN1CCCC1=O | inactive | 
CC1(C)NC(=O)NC1=O | inactive | 
C[Si]1(C)O[Si](C)(C)O[Si](C)(C)O[Si](C)(C)O1 | inactive | 
CCCc1cc(=O)[nH]c(=S)[nH]1 | inactive | 
O=c1c(O)c(-c2ccc(O)c(O)c2)oc2cc(O)cc(O)c12 |  | 13.5 µM (active)
Cc1ccc(N(C)C)cc1 | inactive | 
CCCCOC(=O)CCCCCCCCC(=O)OCCCC | inactive | 
CC(=O)Oc1ccccc1C(=O)O | inactive | 
Cc1ccc(C)c(O)c1C | inactive | 
C=CCc1ccc(O)c(OC)c1 | inactive | 
O=c1[nH]cc(F)c(=O)[nH]1 | inactive | 
Cc1cccc(C)c1O | inactive | 
CCCCCCCCCCCCCCCCCC(=O)O | inactive | 
